# Entries with a potency or affinity are not part of this list. Inconclusive results are not listed. Calls of active or inactive are those of the source.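 The calls were made as follows: active = falling signal with fitted half-maximal potency no higher than twice the top valid tested dose; inconclusive = poor fit quality, or flat fit spanning -70% to -30%; inactive = potency over limit, rising signal, or flat fit inside 30%.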
# Experiment: fungal growth arrest, C. neoformans – Alamar Blue, cherry-picks, dose response (AID 686998)
row,Compound,outcome
1,C[C@@H]1CN([C@@H](C)CO)C(=O)CCCn2nncc2CO[C@H]1CN(C)C(=O)Oc1cccc2ccccc12,inactive
2,C[C@H]1CN([C@@H](C)CO)C(=O)CCCn2nncc2CO[C@H]1CN(C)C(=O)Oc1cccc2ccccc12,inactive

# — PubChem BioAssay
